Measured values as given in PubChem BioAssay (NCATS).
Results filed as inconclusive are left out. Activity calls are given as the source filed them. Unless noted, calls follow the shape of the dose curve; as a rule, active = well fitted curve in the direction sought with a large enough effect; inconclusive = small, poorly fitted or top-dose-only effect, or another doubt; inactive = no such curve, though single readings can be large; an effect the other way counts as inactive or inconclusive.

What was measured:
[1] = qHTS to identify inhibitors of the type 1 interferon - major histocompatibility complex class I in skeletal muscle: primary screen against the NCATS LOPAC collection (AID 1347405);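 also: lytic HiBiT luminescence reporting HLA-B protein level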; also: potency is read from the fitted curve at half-maximal effect
In short: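 Immortalized human C25cl48 myoblasts with HiBiT knocked into endogenous HLA-B*08:01 were stimulated with 4.0 ng/ml IFN-beta and given compounds in a 7-point, 1:4.3 titration from 46 uM final; after 24 hrs, lytic HiBiT luminescence was read.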

[2] = qHTS for inhibitors of adenylyl cyclases using a fission yeast platform: a pilot screen against the NCATS LOPAC library (AID 1347410)
In short: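 Fission yeast qHTS: CHP2027 cells (AC9-GNAS-PDE4D2, fbp1-GFP), 5x10^6 cells/mL working density, EMM + His/Lys/Ura; LOPAC at up to 57 µM final; 18 h dark, 30C; GFP by laser cytometry. DPI positive control, DMSO vehicle.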

[3] = biological target: Single-stranded DNA cytosine deaminase (Homo sapiens) (UniProt Q9GZX7); assay: Validation qHTS assay for inhibitors of Activation Induced Cytidine Deaminase (AID): AID signal (AID 1347429)
In short: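 AID and UDG were combined and compounds added at final up to 114 uM, then DJC20/DJC23 FRET substrate was added for 4 hr at room temperature. NaOH was then added for 30 min before fluorescence was read at 540/590 nm.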

[4] = Primary qHTS for inhibitors of La Crosse Virus (LACV) - induced cell death in SH-SY5Y cells (AID 1508616);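 also: top concentration of the series differs between compounds; higher means more rescue of cells from virus-induced death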
In short: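 Luminescent ATP readout (ATPLite 1step, 5 min room temperature) measured rescue from LACV-induced death after 6 days of infection at 0.01 MOI; normalized to infected DMSO wells and uninfected DMSO wells.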

[5] = biological target: Calcium and integrin-binding protein 1 (Homo sapiens) (UniProt Q99828); assay: Validation qHTS for Identification of Calcium Integrin Binding protein 1 (CIB1) Competitor (AID 1508618)
In short: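 In this qHTS validation, the LOPAC set (up to 114 uM) was tested for blocking CIB1 binding to a fluorescein-tagged alphaIIb peptide, with FP detection at 480/540 nm.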

[6] = Primary qHTS for Huh7 cytotoxicity: counterscreen for inhibitors of MERS-S pseudotyped particle cell entry (AID 1479147; calls by dose curve)
[7] = Primary qHTS for Vero E6 cytotoxicity: counterscreen for inhibitors of SARS-S pseudo-typed particle cell entry (AID 1479150; calls by dose curve)
[8] = biological target: Calcium and integrin-binding protein 1 (Homo sapiens) (UniProt Q99828); assay: Primary qHTS for Identification of Calcium Integrin Binding Protein 1 (CIB1) Competitor (AID 1508620);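 also: GST tagged CIB1 binding a fluorescein labelled alphaIIb integrin peptide tracer; top concentration of the series differs between compounds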
In short: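 CIB1-GST (1 uM final) and compound incubated 15 min at room temperature before adding FITC-alphaIIb peptide tracer (100 nM final). Competition for binding read by fluorescence polarization (ex 480, em 540) after another 15 min at room temperature.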

[9] = Validation qHTS assay for inhibitors of Activation Induced Cytidine Deaminase (AID): UDG Counterscreen signal (AID 1347427)
In short: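 Counterscreen read of UDG activity (2 U/mL, 4/3x) in the FRET deamination format with AID (1 uM, 4/3x), DJC20/DJC23 substrates (250 nM, 4x), 4 h at room temperature. NaOH stop, fluorescence at 560 ex/665 em.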

[10] = qHTS to identify inhibitors of the type 1 interferon - major histocompatibility complex class I in skeletal muscle: primary screen against the NCATS Pharmaceutical Collection (AID 1347407);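 also: luminescence of HiBiT knocked into endogenous HLA-B as interferon-induced MHC class I level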
In short: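 Luminescence from HiBiT-tagged endogenous HLA-B*08:01 served as the read-out of IFN-beta-induced MHC class I in CRISPR-engineered C25cl48 myoblasts. Cells received 4 ng/ml IFN-beta plus compound (high final 46 uM, […]) for 24 h.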

[11] = biological target: Protein phosphatase 1D (Homo sapiens) (UniProt O15297); assay: RapidFire Mass Spectrometry qHTS Assay for Modulators of WT P53-Induced Phosphatase 1 (WIP1) (AID 1347424);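 also: amount of dephosphorylated VEPPL-S-QETFS peptide product formed by WIP1; series mostly up to about 63 µM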
In short: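 10 nM WIP1 + cpd, 1 h RT; + 2 uM VEPPL-pS-QETFS, 5 min RT; stop 0.5% formic acid; labelled product standard 1 uM; RapidFire MS. Buffer 50 mM Tris pH 7.5, 30 mM MgCl2, 1 mM TCEP.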

[12] = Primary qHTS for inhibitors of SARS-S pseudo-typed particle cell entry (AID 1479145; calls by dose curve; also: nearly all actives have a fitted effect of over 45% in size)
[13] = Primary qHTS for inhibitors of MERS-S pseudo-typed particle cell entry (AID 1479149; calls by dose curve; also: nearly all actives have a fitted effect of over 60% in size)
[14] = qHTS to identify inhibitors of the type 1 interferon - major histocompatibility complex class I in skeletal muscle: primary screen against the NCATS Mechanism Interrogation Plate v5.0 (MIPE) Libary (AID 1347411); also: nearly all actives have a fitted effect of over 65% in size; also: potency is read from the fitted curve at half-maximal effect
In short: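 Immortalized human C25cl48 myoblasts with HiBit knocked into endogenous HLA-B*08:01 were stimulated with 4.0 ng/ml IFN-beta and exposed to compounds (11-point 1:3 titration, top 46 uM final) for 24 hrs at 37 C; HiBiT lytic luminescence measured.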

[15] = Counterscreen qHTS for small molecule stabilizers of the endoplasmic reticulum resident proteome: GLuc-NoTag assay (AID 1508627);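 also: SH-SY5Y cells given compound then 100 nM thapsigargin to empty ER calcium; series mostly up to about 76 µM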
In short: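 Luminescence of Gaussia luciferase secreted into the medium (coelenterazine, 0.07x final, unlysed cells) was the read-out. Human SH-SY5Y neuroblastoma cells constitutively secreting untagged GLuc received compound for 19 h, then 100 nM thapsigargin for 4 h.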

[16] = Confirmatory qHTS for small molecule stabilizers of the endoplasmic reticulum resident proteome: Secreted ER Calcium Modulated Protein (SERCaMP) assay (AID 1508628);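 also: SH-SY5Y cells given compound 16 h then thapsigargin 100 nM for 4 h; series mostly up to about 76 µM; nearly all actives have a fitted effect of over 40% in size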
In short: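 We seeded SH-SY5Y-GLuc-SERCaMP cells, added compounds (three concentrations in the primary run, eleven up to 76.6 uM in confirmation), incubated 16 h, depleted ER calcium with thapsigargin, and read luciferase 4 h later.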

Measured: Potency

Chain of Calcium and integrin-binding protein 1 (Homo sapiens) (Q99828 whole entry, looked up): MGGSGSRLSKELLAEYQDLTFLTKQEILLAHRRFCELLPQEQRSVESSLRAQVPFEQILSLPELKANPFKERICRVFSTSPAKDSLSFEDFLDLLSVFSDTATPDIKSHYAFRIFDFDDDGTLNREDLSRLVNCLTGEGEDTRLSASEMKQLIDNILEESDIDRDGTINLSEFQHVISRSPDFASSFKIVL
Chain of Single-stranded DNA cytosine deaminase (Homo sapiens) (Q9GZX7 whole entry, looked up): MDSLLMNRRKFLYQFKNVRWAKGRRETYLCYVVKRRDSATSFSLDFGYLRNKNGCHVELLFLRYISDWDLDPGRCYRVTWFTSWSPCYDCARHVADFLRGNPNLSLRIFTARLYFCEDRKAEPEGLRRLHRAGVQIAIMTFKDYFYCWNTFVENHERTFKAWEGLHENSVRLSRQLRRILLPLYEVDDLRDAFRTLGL
Chain of Protein phosphatase 1D (Homo sapiens) (O15297 whole entry, looked up): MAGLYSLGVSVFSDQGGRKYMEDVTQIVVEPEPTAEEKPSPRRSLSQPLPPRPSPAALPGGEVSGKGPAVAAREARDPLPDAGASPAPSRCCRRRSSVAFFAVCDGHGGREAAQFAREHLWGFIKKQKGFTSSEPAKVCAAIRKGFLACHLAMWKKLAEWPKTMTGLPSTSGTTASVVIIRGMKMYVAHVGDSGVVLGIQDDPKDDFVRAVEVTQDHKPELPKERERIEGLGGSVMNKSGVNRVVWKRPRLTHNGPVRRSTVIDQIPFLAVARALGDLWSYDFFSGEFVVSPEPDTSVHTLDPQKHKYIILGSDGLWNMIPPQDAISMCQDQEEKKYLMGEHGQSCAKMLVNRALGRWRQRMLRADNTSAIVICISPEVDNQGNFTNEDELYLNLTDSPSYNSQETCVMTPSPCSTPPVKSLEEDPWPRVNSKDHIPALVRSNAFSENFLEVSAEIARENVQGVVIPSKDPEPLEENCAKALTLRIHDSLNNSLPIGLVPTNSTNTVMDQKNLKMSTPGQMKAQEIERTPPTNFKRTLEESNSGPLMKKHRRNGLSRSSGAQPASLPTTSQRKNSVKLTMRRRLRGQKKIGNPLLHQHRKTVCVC

C[C@@H](N)Cc1cnc[nH]1
inactive: [1] | [2] | [3] | [4] | [5]

CC(C)NC(C)Cc1ccc(I)cc1 (stereo not given)
inactive: [1] | [2] | [3] | [6] | [7] | [5]

Cn1cnc(CCN)c1
inactive: [1] | [2] | [3] | [4] | [5]

CC(=O)NCCc1c[nH]c2ccccc12
inactive: [1] | [2] | [3] | [4] | [5] | [8]

O=C(O)Cc1cnc[nH]1
inactive: [1] | [2] | [9] | [4] | [5]

CC(=O)[C@H]1CCC2C3CC[C@H]4C[C@H](O)CC[C@]4(C)C3CC[C@@]21C (stereo not given in full)
inactive: [1] | [2] | [3] | [4] | [5]

CC(Cc1ccc(O)cc1)NCC(O)c1cc(O)cc(O)c1 (stereo not given)
inactive: [1] | [10] | [2] | [11] | [12] | [6] | [13] | [7] | [4] | [5] | [8]

CC[C@@H](C(N)=O)N1CCCC1=O
inactive: [1] | [2] | [14] | [3] | [4] | [5] | [8]

NCc1cc(=O)[nH]o1
inactive: [1] | [2] | [9] | [4] | [5] | [15] | [16]

CCCCc1ccc(C(=O)O)nc1
inactive: [1] | [2] | [3] | [4] | [5]

CC[C@@]1(O)C(=O)OCc2c1cc1n(c2=O)Cc2cc3ccccc3nc2-1
inactive: [2] | [4] | [5]
active: [1] 708 nM | [14] 2080 nM

NC(=O)CN1CC(O)CC1=O (stereo not given)
inactive: [1] | [2] | [4] | [5]

COC(=O)[C@@H](N)CCCN=C(N)N[N+](=O)[O-]
inactive: [1] | [2] | [14] | [4] | [5] | [8]

CCCN1CCO[C@@H]2c3cc(O)ccc3OC[C@H]21
inactive: [1] | [2] | [14] | [4] | [5]

C[C@]12N[C@H](Cc3ccccc31)c1ccccc12
inactive: [1] | [2] | [4] | [5]

NC(N)=NOCCC(N)C(=O)O (stereo not given)
inactive: [1] | [2] | [9] | [4] | [5]

NCCc1c[nH]c2ccccc12
inactive: [1] | [2] | [4] | [5]

NC(CP(=O)(O)O)C(=O)O (stereo not given)
inactive: [1] | [2] | [4] | [5]

CCCN(CCC)C1CCc2ccc(O)cc2C1 (stereo not given)
inactive: [1] | [2] | [4] | [5]

Clc1cnc(Oc2ccc(Oc3ncc(Cl)cc3Cl)cc2)c(Cl)c1
inactive: [1] | [2] | [9] | [4] | [5]

O=C1CCCN1CC#CCN1CCCC1
inactive: [1] | [2] | [3] | [4] | [5]

COc1cc(C(O)CN)ccc1O (stereo not given)
inactive: [1] | [2] | [4] | [5]

CCCN1CCC[C@H](c2cccc(O)c2)C1
inactive: [1] | [2] | [3] | [4] | [5]

NC1CC1c1ccccc1 (stereo not given)
inactive: [1] | [2] | [9] | [4] | [5] | [8]

CN1C2CCC1CC(OC(=O)c1cc(Cl)cc(Cl)c1)C2 (stereo not given)
inactive: [1] | [2] | [3] | [4] | [5]

C[N+](C)(C)CC(=O)O
inactive: [1] | [2] | [12] | [6] | [13] | [7] | [5]

CS(=N)(=O)CC[C@H](N)C(=O)O (stereo not given in full)
inactive: [1] | [2] | [9] | [4] | [5]

NCCc1c[nH]c2ccc(O)cc12
inactive: [1] | [2] | [9] | [4] | [5]

O=C(Cc1ccc(Cl)c(Cl)c1)N1CCCCC1CN1CCCC1 (stereo not given)
inactive: [1] | [2] | [4] | [5]

C[N+]1(C)C2CCC1CC(OC(=O)C(CO)c1ccccc1)C2 (stereo not given)
inactive: [1] | [2] | [3] | [4] | [5]

NC(CCP(=O)(O)O)C(=O)O (stereo not given)
inactive: [1] | [2] | [4] | [5]

C#CCOC(=O)C1=CCCN(C)C1
inactive: [1] | [2] | [4] | [5]

CNCCc1c[nH]c2ccc(O)cc12
inactive: [1] | [2] | [9] | [4] | [5]

O=C(N[C@H]1CN2CCC1CC2)c1ccc(Cl)cc1
inactive: [1] | [2] | [14] | [4] | [5]

C=CCN1CC[C@]23CCCCC2[C@H]1Cc1ccc(O)cc13 (stereo not given in full)
inactive: [1] | [2] | [3] | [5] | [15]

O=C(O)[C@@H]1CCN1
inactive: [1] | [2] | [9] | [4] | [5]

O=[N+]([O-])/N=C1\NCCN1Cc1ccc(Cl)nc1
inactive: [10] | [11] | [12] | [6] | [13] | [7] | [4] | [8]
